A short description of test [1]: ATG_PXRE_CIS: Attagene CIS-FACTORIAL HepG2 Assay for human Pregnane X Receptor Element (PXRE) (AID 2282957). The note with it: HepG2 Attagene CIS-FACTORIAL PXRE reporter, mRNA; actives raise or lower the signal. The gist of the method:
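Transiently transfected HepG2 cells were dosed and incubated for 24 h. RNA was then isolated, DNase-treated, reverse-transcribed and reporter sequences amplified. Labeled, HpaI-digested fragments were quantified by capillary electrophoresis against DMSO.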

A short description of test [2]: ATG_RORE_CIS: Attagene CIS-FACTORIAL HepG2 Assay for human RAR-related Orphan Receptor Element (RORE) (AID 2282959). The note with it: HepG2 Attagene cis-factorial RORE reporter, mRNA; actives raise or lower the signal. In short, it runs like this: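 Readout: fluorescent reporter mRNA by RT-PCR plus capillary electrophoresis, 24 h after dosing transfected HepG2 cells. Endogenous transcription factor activity on a cis promoter element is measured. Gain or loss of signal fitted against DMSO.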

Test [3] can be described thus: ATG_Sox_CIS: Attagene CIS-FACTORIAL HepG2 Assay for human SRY-box transcription factor (SOX) (AID 2282960). The note with it: HepG2 Attagene cis-factorial SOX reporter, mRNA; actives raise or lower the signal. In short, it runs like this: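 Read-out: fluorescent RT-PCR products of SOX1-linked reporter transcripts resolved by capillary electrophoresis, fitted bidirectionally against DMSO. Transiently transfected HepG2 cells, 24 h after chemical exposure, endogenous transcription factor activity.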

Test [4] addresses Transcription factor Sp1 (Homo sapiens) (UniProt P08047). The experiment in a line: ATG_Sp1_CIS: Attagene CIS-FACTORIAL HepG2 Assay for human Specificity Protein 1 (Sp1) (AID 2282961). The note with it: HepG2 Sp1 cis-reporter transcription, actives raise or lower the signal. In short, it runs like this: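 Read-out: fluorescence of 6-FAM-labeled, HpaI-digested RT-PCR products separated by capillary electrophoresis. HepG2 cells carried transfected cis-element reporter units and were exposed to chemicals for 24 h; gain or loss of signal fitted relative to DMSO.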

Test [5] in a line: ATG_SREBP_CIS: Attagene CIS-FACTORIAL HepG2 Assay for human Sterol Regulatory Element Binding (SREBP) (AID 2282962). The note with it: HepG2 Attagene cis-factorial SREBP reporter, mRNA; actives raise or lower the signal. In short, it runs like this:
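HepG2 cells transiently transfected with multiplexed cis-element reporter units report endogenous transcription factor activity. After 24 h of chemical exposure, reporter mRNA was quantified by RT-PCR, 6-FAM labelling, HpaI digestion and capillary electrophoresis; bidirectional fits used DMSO as baseline.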

Test [6] concerns the target Signal transducer and activator of transcription 3 (Homo sapiens) (UniProt P40763). Nature of the test: ATG_STAT3_CIS: Attagene CIS-FACTORIAL HepG2 Assay for human Signal Transducer and Activator of Transcription 3 (STAT3) (AID 2282963). The note with it: HepG2, Attagene cis-factorial STAT3 reporter transcription; actives raise or lower the signal. In short, it runs like this: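 Endogenous STAT3-responsive cis-element activity was read in transiently transfected HepG2 cells after 24 h treatment. Reporter transcripts were quantified via RT-PCR and capillary electrophoresis, with DMSO as negative control and bidirectional curve fitting.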

Test [7] is described as follows: ATG_TA_CIS: Attagene CIS-FACTORIAL HepG2 Assay for human TA Basal Promoter (AID 2282964). The note with it: HepG2 Attagene CIS-factorial TA basal promoter reporter; actives raise or lower the signal. In short, it runs like this: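 Fluorescence from labelled RT-PCR reporter fragments, separated by capillary electrophoresis, gives the signal. Cells: HepG2 transiently carrying multiple reporter units, 24 h chemical dosing. Gain or loss relative to DMSO.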

A short description of test [8]: ATG_TCF_b_cat_CIS: Attagene CIS-FACTORIAL HepG2 Assay for human T-Cell-Factor with beta-catenin (TCF/b-cat) (AID 2282965). The note with it: HepG2 TCF/beta-catenin cis-reporter transcription, actives raise or lower the signal. In short, it runs like this:
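Endogenous TCF/LEF activity read as reporter transcript level via RT-PCR and capillary electrophoresis fluorescence in transfected HepG2, 24 h exposure; gain or loss of signal fitted against DMSO controls.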

Test [9] is described as follows: ATG_TAL_CIS: Attagene CIS-FACTORIAL HepG2 Assay for human TAL Basal Promoter (AID 2282966).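 Also: background control endpoint measuring basal TAL promoter reporter mRNA not a specific factor.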 The note with it: HepG2 Attagene cis-factorial TAL promoter reporter; actives raise or lower the signal. The gist of the method:
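Readout: reporter mRNA, fluorescence by CE. System: HepG2, transient multi-reporter transfection, endogenous TF activity. Exposure: 24 h. Analysis: bidirectional, DMSO-normalized; background control.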

Test [10] in a line: ATG_PPRE_CIS: Attagene CIS-FACTORIAL HepG2 Assay for human Peroxisome Proliferator-activated Response Element (PPRE) (AID 2282958). The note with it: HepG2 PPRE cis-element reporter, Attagene transcription factor profiling; actives raise or lower the signal. In short, it runs like this: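 Read-out: fluorescent reporter mRNA fragments resolved by capillary electrophoresis after RT-PCR. HepG2 cells carried transiently transfected PPRE-driven cis reporter constructs and were dosed for 24 h; gain or loss of signal fitted relative to DMSO.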

The text below walks through data of PubChem BioAssay (EPA / NIEHS).

Several values for one entry are separate records, joined by “and”; a condition that tells them apart may be missing. Equal values may be shown once. Activity calls are given as the source filed them. The calls were made as follows: active = hit-call score of the fitted dose curve at least 0.9, where 1 is the maximum; inactive = score below 0.9.

Transcription factor Sp1 (Homo sapiens), sequence (P08047 whole entry, looked up): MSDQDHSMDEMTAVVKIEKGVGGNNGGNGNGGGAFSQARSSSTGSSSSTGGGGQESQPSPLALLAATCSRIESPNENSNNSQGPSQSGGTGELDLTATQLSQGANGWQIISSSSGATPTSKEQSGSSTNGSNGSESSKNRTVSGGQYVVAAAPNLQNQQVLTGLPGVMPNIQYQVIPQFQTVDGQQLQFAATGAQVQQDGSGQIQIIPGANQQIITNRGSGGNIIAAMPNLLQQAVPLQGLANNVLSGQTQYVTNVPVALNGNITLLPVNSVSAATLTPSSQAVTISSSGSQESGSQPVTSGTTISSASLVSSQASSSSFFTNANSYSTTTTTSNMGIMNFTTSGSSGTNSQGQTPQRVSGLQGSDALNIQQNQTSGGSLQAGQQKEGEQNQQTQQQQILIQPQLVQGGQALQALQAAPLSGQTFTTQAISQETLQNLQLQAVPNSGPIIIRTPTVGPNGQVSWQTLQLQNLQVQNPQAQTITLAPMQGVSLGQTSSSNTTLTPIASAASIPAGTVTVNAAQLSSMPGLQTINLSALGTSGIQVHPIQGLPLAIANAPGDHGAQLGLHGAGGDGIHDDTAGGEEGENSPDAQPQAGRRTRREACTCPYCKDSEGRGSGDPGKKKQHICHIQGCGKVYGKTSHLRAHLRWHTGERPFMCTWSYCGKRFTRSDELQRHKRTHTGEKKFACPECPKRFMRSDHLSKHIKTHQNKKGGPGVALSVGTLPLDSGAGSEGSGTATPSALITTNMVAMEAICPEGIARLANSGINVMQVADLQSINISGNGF
Signal transducer and activator of transcription 3 (Homo sapiens), sequence (P40763 whole entry, looked up): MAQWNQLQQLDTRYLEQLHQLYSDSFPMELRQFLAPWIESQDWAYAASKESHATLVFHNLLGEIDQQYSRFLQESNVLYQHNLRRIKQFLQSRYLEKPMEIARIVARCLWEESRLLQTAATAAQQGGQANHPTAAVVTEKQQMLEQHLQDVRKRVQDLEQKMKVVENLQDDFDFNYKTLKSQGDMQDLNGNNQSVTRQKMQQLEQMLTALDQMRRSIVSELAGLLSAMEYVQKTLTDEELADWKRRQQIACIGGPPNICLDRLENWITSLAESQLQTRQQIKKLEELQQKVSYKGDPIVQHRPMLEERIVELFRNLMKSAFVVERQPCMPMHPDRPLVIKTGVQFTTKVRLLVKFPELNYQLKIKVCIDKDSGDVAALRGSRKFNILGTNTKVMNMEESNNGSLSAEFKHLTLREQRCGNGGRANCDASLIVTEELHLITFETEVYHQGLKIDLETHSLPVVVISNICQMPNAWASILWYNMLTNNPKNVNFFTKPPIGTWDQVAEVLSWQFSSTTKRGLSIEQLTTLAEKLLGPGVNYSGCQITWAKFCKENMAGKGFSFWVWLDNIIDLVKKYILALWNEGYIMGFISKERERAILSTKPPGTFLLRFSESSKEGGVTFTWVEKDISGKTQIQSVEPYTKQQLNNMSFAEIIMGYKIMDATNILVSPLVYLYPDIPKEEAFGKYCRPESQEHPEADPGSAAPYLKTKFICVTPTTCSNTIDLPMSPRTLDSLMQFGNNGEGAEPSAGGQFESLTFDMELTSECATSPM

Turning to `CCOC(=O)C(SP(=S)(OC)OC)c1ccccc1` (stereo not given), the AC50 (commonly the concentration giving half of the maximal activity seen) in test [1] is 1.77 µM (active). Besides, the call in test [2], in test [3], in test [4], in [5], in test [6] and in test [7] was inactive. The compound was called inactive in test [8] and in test [9].
Regarding `C[C@@H]1O[C@@H](O[C@H]2C[C@@H](O)[C@]3(CO)[C@H]4[C@H](O)C[C@]5(C)[C@@H](C6=CC(=O)OC6)CC[C@]5(O)[C@@H]4CC[C@]3(O)C2)[C@H](O)[C@H](O)[C@H]1O`, the AC50 in test [1] was 0.137 µM (active); in test [5] it was 0.0716 µM (active); in [8], 2.31 µM (active); in test [9], 0.165 µM (active). The compound was called inactive in test [10], in test [3], in test [6] and in [7].
For the compound `CCC[N+](CCC)(CCC)CCC`, the call in test [1], in test [10], in test [4], in test [5], in [6] and in [7] was inactive. Further, the compound was called inactive in test [8].
For `O=C/C(Cl)=C(/Cl)C(=O)O`, the AC50 in test [1] is 167 µM (active); in test [5], 159 µM (active); in [8], 31.9 µM (active). Moreover, the compound was called inactive in test [10], in test [4], in test [6], in test [7] and in [9].
Turning to `O=c1[nH]c2ccccc2n1C1CCN(CCCC(c2ccc(F)cc2)c2ccc(F)cc2)CC1`, the compound was classed as inactive in test [1], in test [2], in test [3], in test [4], in test [6] and in [7]. Moreover, the outcome in test [8] and in [9] was inactive. In [5], the AC50 was 3.71 µM (active).
As for `O=NN1CCOCC1`, the AC50 in test [1] is 69.6 µM (active). For the same compound, the result in [10], in test [3], in test [4], in test [6], in test [7] and in test [8] was inactive. Also, the compound was called inactive in test [9].
On to `OCC(c1ccc(Cl)cc1)c1ccc(Cl)cc1`, for which the AC50 in [1] is 8.73 µM (active); in [4], 53.2 µM (active); in [5], 60.9 µM (active); in test [7], 60.7 µM (active). Also, the compound was classed as inactive in test [2], in test [3], in test [6], in test [8] and in test [9].
With `CC1(C)COP(Oc2ccccc2)OC1`, the compound was called inactive in test [1], in test [2], in [3], in [4], in [5] and in test [6]. The call in [7], in test [8] and in test [9] was inactive.
On to `O=C(NC(=O)c1c(F)cccc1F)Nc1cc(Cl)c(OC(F)(F)C(F)C(F)(F)F)cc1Cl` (stereo not given), for which the compound was classed as inactive in test [1], in test [2], in test [3], in test [4], in [5] and in test [6]. Moreover, the compound was classed as inactive in [7], in test [8] and in [9].
As for `Nc1ccc(-c2ccccc2)cc1`, the AC50 in test [1] was 30.1 µM (active). Besides, the outcome in [2], in test [3], in [4], in test [5], in test [6] and in [7] was inactive. Besides, the call in test [8] was inactive.
As to `N#Cc1ccccc1Cl`, the AC50 in test [1] is 26.4 µM (active). The result in test [10], in test [3], in test [5], in test [6], in test [7] and in test [8] was inactive. Besides, the outcome in [9] was inactive.
Turning to `CCOC(=O)CC(=O)CCl`, the compound was classed as inactive in test [1], in test [2], in test [6], in test [7], in test [8] and in test [9]. Also, the values for the AC50 in test [3], in test [4] and in test [5] were 26.2 µM (active), 23.9 µM (active) and 26.2 µM (active), respectively.
On to `CC1(C)[C@H](C(=O)O[C@H](C#N)c2cccc(Oc3ccccc3)c2)[C@@H]1/C=C(\Cl)C(F)(F)F`, for which the AC50 in test [1] was 384 nM (active) and 683 nM (active). The compound was classed as inactive in test [10], in test [4], in test [6], in test [7], in [8] and in test [9].
For `COP(=S)(OC)Oc1cc(Cl)c(I)cc1Cl`, the AC50 in test [1] is 8.06 µM (active); in [3], 33.4 µM (active); in test [4] it was 33.4 µM (active); in test [8] it was 48.6 µM (active). Besides, the outcome in test [10], in test [6], in [7] and in test [9] was inactive.
On to `C#C[C@]1(O)CC[C@H]2[C@@H]3CCC4=CC(=O)CC[C@]4(C)[C@H]3CC[C@@]21C`, for which the compound was classed as inactive in test [1], in [10], in [3], in [6], in test [7] and in test [8]. Also, in [9], the compound was classed as inactive.
As for `COCC(=O)N(c1c(C)cccc1C)[C@H](C)C(=O)OC`, in [1], the AC50 was 27.7 µM (active). For the same compound, the compound was classed as inactive in test [10], in test [3], in test [4], in [6], in test [7] and in test [8]. Besides, the compound was classed as inactive in test [9].
Take `CC(C)(COCC1CO1)COCC1CO1` (stereo not given): in test [1], the AC50 was 27.3 µM (active). Also, the compound was classed as inactive in test [10], in test [3], in test [5], in test [6], in test [7] and in test [8].
As to `O=[N+]([O-])c1ccc(Nc2ccccc2)cc1`, the AC50 in test [1] is 26.9 µM (active). Also, the compound was classed as inactive in test [2], in [3], in [4], in test [5], in test [6] and in test [7]. The outcome in test [8] and in test [9] was inactive.
In the case of `Nc1nc(N)nc(Cl)n1`, the compound was called inactive in test [1], in test [2], in test [3], in test [4], in test [5] and in test [6]. The compound was called inactive in [7], in test [8] and in test [9].
As for `CCCCCCCCBr`, the compound was called inactive in test [1], in test [2], in test [3], in test [4], in test [5] and in test [6]. Besides, the result in test [7], in test [8] and in [9] was inactive.
For the compound `ClCc1ccccc1Cl`, the AC50 in test [1] was 38.3 µM (active); in [3] it was 120 µM (active); in [4], 100 µM (active). For the same compound, the outcome in [2], in [5], in [6], in [7], in test [8] and in test [9] was inactive.
Take `CC(C)(C#N)N=NC(C)(C)C#N`: the AC50 in test [1] is 79.6 µM (active). In addition, the result in [10], in test [3], in [4], in test [6], in test [7] and in [8] was inactive. Besides, in [9], the outcome was inactive.
Regarding `O=C1C[C@@H]2OCC=C3CN4CC[C@]56c7ccccc7N1[C@H]5[C@H]2[C@H]3C[C@H]46`, the AC50 in test [1] was 44.6 µM (active) and 10.9 µM (active). Further, the outcome in test [2], in test [3], in test [4], in test [5], in [6] and in test [7] was inactive. Also, the compound was classed as inactive in test [8] and in test [9].
Take `COC(=O)c1cc(Oc2ccc(Cl)cc2Cl)ccc1[N+](=O)[O-]`: the results for the AC50 in test [1], in [10] and in [7] were 5.12 µM (active), 10.2 µM (active) and 27.1 µM (active), respectively. The compound was called inactive in test [4], in test [5], in [6], in [8] and in test [9].
`c1csc(-c2ccc(-c3cccs3)s2)c1`: the AC50 in test [1] is 5.21 µM (active); in test [10], 2.09 µM (active); in test [7] it was 4.42 µM (active). The compound was called inactive in test [3], in test [5], in test [6], in test [8] and in [9].
`CN(N=O)C(N)=O`: the compound was called inactive in test [1], in [2], in [3], in test [5], in test [6] and in [7]. The compound was classed as inactive in test [8] and in test [9].
